Assay [1] in a line: NCI Yeast Anticancer Drug Screen. Data for the rad50 strain (AID 155).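 Also: 0% = growth of vehicle-only cultures of the same strain.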 As to conditions: S. cerevisiae rad50 strain growth inhibition; at 50.0 µM; hits give high values. In outline: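 Vehicle-treated cultures provide the reference for the growth inhibition reported for compound-exposed, repair-deficient yeast.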
Assay [2] can be described thus: NCI Yeast Anticancer Drug Screen. Data for the mec2-1 strain (AID 157). The conditions noted are these: S. cerevisiae mec2-1 strain, at 50.0 µM, hits give high values. In outline:
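Vehicle-treated cultures served as reference for growth inhibition of compound-exposed mec2-1 yeast.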

The nature of assay [3]: NCI Yeast Anticancer Drug Screen. Data for the sgs1 mgt1 strain (AID 161).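 Also: 0% = growth of cultures given vehicle only.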 As to conditions: S. cerevisiae sgs1 mgt1 strain, at 50.0 µM, hits give high values. In outline:
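Inhibition of yeast growth, normalised to vehicle-treated controls, is reported for a strain bearing genetic alterations in DNA damage repair.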

Assay [4] can be described thus: NCI Yeast Anticancer Drug Screen. Data for the cln2 rad14 strain (AID 165).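 Also: 0% = growth equal to vehicle treated cultures.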 As to conditions: S. cerevisiae cln2 rad14 strain, at 50.0 µM, hits give high values. In outline:
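Each compound was tested on cln2 rad14 yeast. Inhibition of growth was calculated against vehicle-exposed controls.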

Assay [5] is described as follows: NCI Yeast Anticancer Drug Screen. Data for the bub3 strain (AID 167). The conditions noted are these: S. cerevisiae bub3 mutant strain, at 50.0 µM, hits give high values. In outline: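 Mutant yeast screening strain plus compound; vehicle-treated cultures serve as the 0% inhibition reference.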
Assay [6] in a line: NCI Yeast Anticancer Drug Screen. Data for the mlh1 rad18 strain (AID 175). The conditions noted are these: S. cerevisiae mlh1 rad18 strain growth inhibition; at 50.0 µM; hits give high values. An outline of the steps: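 Vehicle-treated cultures served as the reference for growth inhibition in a yeast strain carrying DNA damage repair alterations exposed to each compound.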

Compounds without any hit were thinned out: in the full panel of roughly 79,000, 15% have a hit. A number with no mark means an inactive call. Activity calls are given as the source filed them. Rule as the data show it: active = growth inhibition above about 70%; inactive = the rest.

In the case of `COc1ccc(CNc2cnc3cc(N)ccc3n2)cc1OC`, the growth inhibition is -12.3% in assay [1]; -34.5% in assay [2]; -37.5% in assay [3]; 3.15% in assay [4]; -19.3% in assay [5]; -16.4% in assay [6].
For `CC(C)(CCCCC(C)(C)NC1=NCCO1)NC1=NCCO1`, the growth inhibition in assay [1] was -0.2%; in assay [2], -8.8%; in assay [3] it was 9.9%; in assay [4], -20.6%; in assay [5] it was -4.45%; in assay [6], -9.4%.
Consider `O=C(O)C(=Cc1ccc([N+](=O)[O-])cc1)C(=O)O`, for which the growth inhibition in assay [1] is 11.1%; in assay [2], -21.8%; in assay [3] it was 5.95%; in assay [4] it was -7.35%; in assay [5], -0.7%; in assay [6], -11.6%.
`COC(=O)C(N)C(C)C` (stereo not given): the growth inhibition is 13.8% in assay [1]; 9.15% in assay [2]; -10.3% in assay [3]; -6.9% in assay [4]; 4.55% in assay [5]; 0.35% in assay [6].
As to `CCCCOP(=O)(OCCCC)/C(C#N)=C/c1ccc(C)o1`, the growth inhibition was -21.2% in assay [1]; -40.8% in assay [2]; -4.85% in assay [3]; -35.4% in assay [4]; -4.7% in assay [5]; 10.1% in assay [6].
With `COc1ccc(C(O)c2ccccn2)cc1` (stereo not given), the growth inhibition in assay [1] is -13.1%; in assay [2] it was -35.9%; in assay [3] it was -24%; in assay [4], -34.8%; in assay [5], -62.7%; in assay [6], -18.7%.
Take `CCOC(=O)C(C#N)=C1CC(C)OC(C)C1` (stereo not given): the growth inhibition was 12.3% in assay [1]; 0.65% in assay [2]; 5.85% in assay [3]; -33.6% in assay [4]; 17.4% in assay [5]; 4.15% in assay [6].
Take `NC(=O)Oc1cccc(OC(N)=O)c1`: the growth inhibition in assay [1] was 8.95%; in assay [2], -6.25%; in assay [3], 13.9%; in assay [4], 3.8%; in assay [5], 18.8%; in assay [6], 13.6%.
Turning to `CC(=O)OCCC12CCC(CC1Cl)C2(C)C` (stereo not given), the growth inhibition is -1.45% in assay [1]; -9.7% in assay [2]; 9.85% in assay [3]; 24.7% in assay [4]; -3.05% in assay [5]; -3.55% in assay [6].
In the case of `CCC(COC(=O)CC[C@@H](NC(=O)C(C)NC(=O)C(C)OC1C(O)C(CO)OC(OCc2ccccc2)C1NC(C)=O)C(N)=O)NC1c2ccccc2Nc2cccc([N+](=O)[O-])c21` (stereo not given in full), the growth inhibition in assay [1] is 5.65%; in assay [2], -9.7%; in assay [3] it was -13.8%; in assay [4], 6.4%; in assay [5], -17.9%; in assay [6] it was -10.7%.
For the compound `CC(=O)Nc1cnc2ccccc2c1`, the growth inhibition in assay [1] was 9.65%; in assay [2], -0.4%; in assay [3], 7.1%; in assay [4], -2.8%; in assay [5] it was 4.6%; in assay [6], -15.7%.
Take `Nc1ccc(P(=O)(Nc2ccc3ccccc3c2)Nc2ccc3ccccc3c2)cc1`: the growth inhibition in assay [1] is 83.2% (active); in assay [2], 67.5%; in assay [3] it was 89.2% (active); in assay [4] it was 79.9% (active); in assay [5], 83.2% (active); in assay [6] it was 91.2% (active).
Consider `COc1cc(/C=C2\N=C(C)OC2=O)ccc1O`, for which the growth inhibition is -2.8% in assay [1]; -6.5% in assay [2]; 5.7% in assay [3]; -65.5% in assay [4]; 2.95% in assay [5]; 2.05% in assay [6].
`Cn1c(=O)c(CC(O)C(Cl)(Cl)Cl)nc2ccccc21` (stereo not given): the growth inhibition was 20.6% in assay [1]; 23.6% in assay [2]; 3.4% in assay [3]; 3.75% in assay [4]; 18.9% in assay [5]; 31.7% in assay [6].
On to `O=[N+]([O-])c1nccn1CCCl`, for which the growth inhibition in assay [1] is 20.1%; in assay [2], -3.75%; in assay [3], 2.35%; in assay [4], -26.1%; in assay [5], -9.85%; in assay [6], -1.7%.
Turning to `COc1ccc2[nH]c(=O)c(CO)c(CO)c2c1`, the growth inhibition in assay [1] is 0.45%; in assay [2] it was -12.2%; in assay [3] it was -1%; in assay [4], -26.1%; in assay [5] it was 0.55%; in assay [6] it was 4.35%.
`COC(=O)c1c(C(=O)OC)c(C(c2ccccc2)c2ccccc2)n(-c2ccccc2)c1Cl`: the growth inhibition in assay [1] was -17.6%; in assay [2], -21.1%; in assay [3], 0.6%; in assay [4], 0.65%; in assay [5], -18.3%; in assay [6] it was 1.2%.
`O=[N+]([O-])c1ccc(F)c(Cl)c1F`: the growth inhibition was 15.8% in assay [1]; -6.65% in assay [2]; -2.15% in assay [3]; -20.9% in assay [4]; -12.7% in assay [5]; -3.45% in assay [6].
For `COC(=O)C1(CC(=O)/C=C/c2ccccc2)NC(=S)NC(=O)C1C#N` (stereo not given), the growth inhibition was 15.7% in assay [1]; -3.65% in assay [2]; -8.4% in assay [3]; 10.1% in assay [4]; -19.9% in assay [5]; 9.9% in assay [6].
With `NC(=O)C1CCCN1C(=O)C(Cc1cnc[nH]1)NC(=O)C1CCCC1` (stereo not given), the growth inhibition is -46.4% in assay [1]; -1.6% in assay [2]; -1.65% in assay [3]; 8.1% in assay [4]; 7.05% in assay [5]; -8.35% in assay [6].
